Structures can show the parent of a compound that is named as a salt.
These compounds were tested on Saccharomyces cerevisiae BY4741 SeMeCo community (assay: z-score of subpopulation abundance vs DMSO median, subpopulation auxotrophic for LUM; higher = larger share of this subpopulation than in DMSO controls). Conditions: 10 µM; 24 h; SM minimal medium; subpopulation (auxotrophy): LUM.
Experimental: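 Fluorescent four-plasmid SeMeCo (self-establishing metabolically cooperating S. cerevisiae BY4741 community; plasmids pH-mRuby2, pL-mWasabi, pU-eCFP, pM-TagRFP657) was grown 24 h in minimal SM medium with each Selleck FDA-approved drug at 10 µM in 384-well plates. Cells were fixed and imaged by high-content confocal microscopy. For each auxotrophic subpopulation (and the prototroph), a z-score gives the deviation from the DMSO vehicle-control population median.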
`COCC1=C(C(=O)OC(C)OC(=O)OC(C)C)N2C(=O)[C@@H](NC(=O)/C(=N\OC)c3csc(N)n3)[C@H]2SC1` (stereo not given in full) [Cefpodoxime proxetil] was tested, and the “z-score of subpopulation abundance” value was 0.36.
For `NC(=N\CCCCCC/N=C(N)/N=C(\N)Nc1ccc(Cl)cc1)/N=C(\N)Nc1ccc(Cl)cc1` [Chlorhexidine diacetate], the “z-score of subpopulation abundance” value was 1.19.
`CS(=O)(=O)Nc1ccc([N+](=O)[O-])cc1Oc1ccccc1` [Nimesulide] was tested, and the “z-score of subpopulation abundance” value was 0.62.
With `O=C(O)Cc1ccccc1Nc1c(Cl)cccc1Cl` [Diclofenac Sodium] the “z-score of subpopulation abundance” value was -0.98.
For `C[C@]12CC[C@@H]3c4ccc(O)cc4CC[C@H]3[C@@H]1C[C@@H](O)[C@@H]2O` [Estriol], the “z-score of subpopulation abundance” value was -0.23.
`Cc1c(OCC(F)(F)F)ccnc1C[S@@+]([O-])c1nc2ccccc2[nH]1` [Dexlansoprazole] was tested, and the “z-score of subpopulation abundance” value was 0.16.
For `CC1(C)S[C@@H]2[C@H](NC(=O)[C@H](N)c3ccccc3)C(=O)N2[C@H]1C(=O)O` [Ampicillin sodium], the “z-score of subpopulation abundance” value was -0.14.
For `CN(C)CCC[C@@]1(c2ccc(F)cc2)OCc2cc(C#N)ccc21` [Escitalopram Oxalate], the “z-score of subpopulation abundance” value was -0.28.
In the case of `C/C=C1\[C@H]2C=C(C)C[C@]1(N)c1ccc(=O)[nH]c1C2` [(-)-Huperzine A (HupA)], the “z-score of subpopulation abundance” value is reported as -0.73.
In the case of `CC(C(=O)O)c1ccc(C(=O)c2cccs2)cc1` (stereo not given) [Suprofen], the “z-score of subpopulation abundance” value is reported as -0.07.
With `COc1ccc(CN2CCN(C(c3ccc(F)cc3)c3ccc(F)cc3)CC2)c(OC)c1OC` [Lomerizine 2HCl] the “z-score of subpopulation abundance” value was -0.31.
In the case of `C[C@@H]1C/C=C/C=C/C=C/C=C/[C@H](O[C@@H]2O[C@H](C)[C@@H](O)[C@H](N)[C@@H]2O)C[C@@H]2O[C@](O)(C[C@@H](O)C[C@H]3O[C@@H]3/C=C/C(=O)O1)C[C@H](O)[C@H]2C(=O)O` [Natamycin], the “z-score of subpopulation abundance” value is reported as 14.5.
In the case of `C[C@@H]1O[C@@H]1P(=O)(O)O` [Fosfomycin Disodium], the “z-score of subpopulation abundance” value is reported as 0.06.
In the case of `CONC(=O)Nc1ccc(-c2sc3c(c2CN(C)C)c(=O)n(-c2ccc(OC)nn2)c(=O)n3Cc2c(F)cccc2F)cc1` [Relugolix], the “z-score of subpopulation abundance” value is reported as 0.11.
With `Cc1nnc(NS(=O)(=O)c2ccc(N)cc2)s1` [Sulfamethizole] the “z-score of subpopulation abundance” value was -0.52.
For `CNCC[C@H](Oc1cccc2ccccc12)c1cccs1` [Duloxetine HCl], the “z-score of subpopulation abundance” value was -0.53.
With `C[C@@H]1[C@H](O)[C@@H](C)/C=C/C=C/C=C/C=C/C=C/C=C/C=C/[C@H](O[C@@H]2O[C@H](C)[C@@H](O)[C@H](N)[C@@H]2O)C[C@@H]2O[C@](O)(C[C@@H](O)C[C@@H](O)[C@H](O)CC[C@@H](O)C[C@@H](O)CC(=O)O[C@H]1C)C[C@H](O)[C@H]2C(=O)O` [Amphotericin B] the “z-score of subpopulation abundance” value was 29.1.
For `COc1ccc2cc(C(=O)O)ccc2c1` [6-Methoxy-2-naphthoic acid], the “z-score of subpopulation abundance” value was -0.89.
With `CN(Cc1cnc2nc(N)nc(N)c2n1)c1ccc(C(=O)N[C@@H](CCC(=O)O)C(=O)O)cc1` [Methotrexate disodium] the “z-score of subpopulation abundance” value was -1.74.
For `CN1CCOC(c2ccccc2)c2ccccc2C1` (stereo not given) [Nefopam HCl], the “z-score of subpopulation abundance” value was -0.26.
`CC(C)C(=O)c1c(C(C)C)nn2ccccc12` [Ibudilast] was tested, and the “z-score of subpopulation abundance” value was -0.2.
With `CO[C@H]1C[C@@H]2CC[C@@H](C)[C@@](O)(O2)C(=O)C(=O)N2CCCC[C@H]2C(=O)O[C@H]([C@H](C)C[C@@H]2CC[C@@H](OP(C)(C)=O)[C@H](OC)C2)CC(=O)[C@H](C)/C=C(\C)[C@@H](O)[C@@H](OC)C(=O)[C@H](C)C[C@H](C)/C=C/C=C/C=C/1C` [Ridaforolimus (Deforolimus, MK-8669)] the “z-score of subpopulation abundance” value was 11.
With `C[C@@H]1CC(=O)NN=C1c1ccc(NN=C(C#N)C#N)cc1` [Levosimendan] the “z-score of subpopulation abundance” value was -0.29.
In the case of `CS(=O)(=O)c1ccc([C@@H](O)[C@@H](CO)NC(=O)C(Cl)Cl)cc1` [Thiamphenicol], the “z-score of subpopulation abundance” value is reported as -0.6.
`CCN(CC)CC#CCOC(=O)C(O)(c1ccccc1)C1CCCCC1` (stereo not given) [Oxybutynin] was tested, and the “z-score of subpopulation abundance” value was -0.32.
With `c1cnc(N2CCN(Cc3ccc4c(c3)OCO4)CC2)nc1` [Piribedil] the “z-score of subpopulation abundance” value was 0.73.
For `CC1(C)S[C@@H]2[C@H](NC(=O)C(c3ccccc3)S(=O)(=O)O)C(=O)N2[C@H]1C(=O)O` (stereo not given in full) [Sulbenicillin Sodium], the “z-score of subpopulation abundance” value was 0.65.
For `CCCCN1CCCCC1C(=O)Nc1c(C)cccc1C` (stereo not given) [Bupivacaine HCl], the “z-score of subpopulation abundance” value was -0.72.
For `Cc1cc(O)c(C(=O)N[C@@H](C(=O)N[C@@H]2C(=O)N3C(C(=O)O)=C(CSc4nnnn4C)CS[C@H]23)c2ccc(O)cc2)cn1` [Cefpiramide sodium], the “z-score of subpopulation abundance” value was -0.42.
For `COc1ccccc1OCC(O)CN1CCN(CC(=O)Nc2c(C)cccc2C)CC1` (stereo not given) [Ranolazine 2HCl], the “z-score of subpopulation abundance” value was -0.47.
With `COc1cnc(NS(=O)(=O)c2ccc(N)cc2)nc1` [Sulfameter] the “z-score of subpopulation abundance” value was 0.64.
`CN1CCCN=C1/C=C/c1cccs1` [Pyrantel Pamoate] was tested, and the “z-score of subpopulation abundance” value was -0.44.
In the case of `CN1[C@@H]2CC[C@H]1C[C@@H](OC(c1ccccc1)c1ccccc1)C2` [Benztropine mesylate], the “z-score of subpopulation abundance” value is reported as -0.36.
For `Cc1ccc(C(=O)C(C)CN2CCCCC2)cc1` (stereo not given) [Tolperisone HCl], the “z-score of subpopulation abundance” value was -0.71.
For `Cc1onc(-c2c(Cl)cccc2Cl)c1C(=O)N[C@@H]1C(=O)N2[C@@H]1SC(C)(C)[C@@H]2C(=O)O` [Dicloxacillin Sodium], the “z-score of subpopulation abundance” value was 0.88.
`CC1(C)S[C@@H]2[C@H](NC(=O)[C@H](N)c3ccccc3)C(=O)N2[C@H]1C(=O)O` [Ampicillin Trihydrate] was tested, and the “z-score of subpopulation abundance” value was 0.23.
With `COc1cccc2c1C(=O)c1c(O)c3c(c(O)c1C2=O)CC(O)(C(=O)CO)CC3OC1CC(N)C(O)C(C)O1` (stereo not given) [Doxorubicin (Adriamycin) HCl] the “z-score of subpopulation abundance” value was 4.19.
For `O=C(O)CCCCCCCC(=O)O` [Azelaic acid], the “z-score of subpopulation abundance” value was -0.32.
With `COCCCN1CCC(NC(=O)c2cc(Cl)c(N)c3c2OCC3)CC1` [Prucalopride Succinate] the “z-score of subpopulation abundance” value was 0.31.
In the case of `Cc1ccc(Sc2ccccc2N2CCNCC2)c(C)c1` [Vortioxetine], the “z-score of subpopulation abundance” value is reported as -0.16.
